ChEMBL document CHEMBL4513216, “Probing the Open Global Health Chemical Diversity Library for Multistage-Active Starting Points for Next-Generation Antimalarials” (ACS Infect Dis, 2020)
In all, about 69,000 compounds went through this assay and about 8,600 (12%) showed an effect of 50% or more. The sample as a whole holds a higher share of strong results than the screen did.

These compounds were tested on Plasmodium berghei (assay: Screen against P. berghei liver stage (PbLuc), transformed with Luciferase, at 10uM). Conditions: tested at 10 uM.
Type: functional, HepG2

SMILES | INHIBITION [%]
O=C(Cn1nnn(-c2cccs2)c1=O)N(CC1CCOC1)C1CC1 (stereo not given) | 51.7
Cc1ncsc1CNc1cc(N2CCCC2CO)ncn1 (stereo not given) | 27.4
CC(C)N(Cc1ccc(C#N)cc1)Cc1nnsc1Cl | 22.4
CN1CCN(C2CCN(CCOc3ccc(Cl)cc3)CC2)C1=O | 36.1
CC(C)NC(=O)[C@@H]1CN(Cc2nccs2)C[C@H]2OCC[C@H]21 | 71.1
COc1ccc(CCNC(=O)NC2CCCC2)cc1OC | -24.9
CN(C)c1ccc(NC(=O)c2ccnn2C)nc1 | -62.7
CCn1cc(NC(=O)NCC(O)COc2ccccc2)cn1 (stereo not given) | 60.5
O=C(NC1CC(F)(F)C1)[C@]12COC[C@H]1CN(Cc1ccsc1)C2 | 35.8
CNc1cc(C)nc(C2COCCN2Cc2csc(C)n2)n1 (stereo not given) | 53.6
CS(=O)(=O)N1CC[C@H]2OCC[C@@]2(C(=O)NCc2ccccn2)C1 | 39.4
CN(C(=O)c1ccccc1NCC(=O)O)C(C1CC1)C1CC1 | 25.8
CN(Cc1nc(COc2ccccc2)no1)CC1Cc2ccccc2O1 (stereo not given) | 8.07
N#Cc1ccc(NCCCOCC2CCCO2)c(F)c1 (stereo not given) | 6.02
CN1CCN(CC2(O)CCCN(C(=O)Cc3cccc(O)c3)CC2)CC1 (stereo not given) | -2.09
Cc1ccc(C(=O)N2CCC3(CC2)COC(COc2cccnc2)C3)o1 (stereo not given) | 3.69
NC(=O)C1CCN(C(=O)NCc2ccccc2-n2cccn2)CC1 | 44.1
Cc1ccc(-n2nnc(C(=O)NCC3(CO)CC3)c2C2CC2)cc1 | 33.3
CCOc1cncc(N2CCCC2c2nnc3n2CCCCC3)n1 (stereo not given) | 24.2
CCn1c(SCC(N)=O)nnc1-c1csc2c1CCCC2 | 25.8
Cc1n[nH]c2nc(-c3ccccc3O)cc(C(=O)O)c12 | 7.09
NC(=O)CCSCc1ccc(Br)c(F)c1 | 52.8
CC(C)SCC(=O)N1CCc2c(nc(N(C)C)nc2N(C)C)C1 | 61.1
CCc1ccccc1Nc1noc2c1CN(C(=O)c1ccn(C)n1)CC2 | -3.35
CN1C(=O)[C@@H]2CC[C@H]1CN(C(=O)Nc1ccccc1C(F)(F)F)C2 | -53.7
CN(C)c1cccc(C(=O)Nc2ccn(CCc3ccncc3)n2)c1 | 40.7
Cc1nn(-c2ccc(C(=O)O)cc2)c2c1C(C(C)C)SCC(=O)N2 (stereo not given) | -2.39
Cc1cc(C)c(CNC(=O)CC2CCCO2)c(=O)[nH]1 (stereo not given) | 14.55
Cc1nn(C)c(C)c1-c1nccnc1CC1CCNCC1 | -17.9
CCN1c2ccc(-c3cncn3CCCn3ccnc3C)cc2CC1C (stereo not given) | 36
